The values that follow come from PubChem BioAssay (Tox21).

SMILES strings stand for the structures. Results filed as inconclusive are left out. A call without a number means that no potency is given here. Values without a mark were called inactive. The source made the active and inactive calls. Calls follow the shape of the dose curve; as a rule, active = well fitted curve in the direction sought with a large enough effect in the repeat runs; inconclusive = weak or mixed curves; inactive = no such curve, though single readings can be large; an effect the other way counts as inactive or inconclusive.
Also: nearly all actives have a fitted effect of over 50% in size.
Potency is read from the fitted curve at half-maximal effect.

Chain of Voltage-gated inwardly rectifying potassium channel KCNH2 (Homo sapiens) (Q12809 whole entry, looked up): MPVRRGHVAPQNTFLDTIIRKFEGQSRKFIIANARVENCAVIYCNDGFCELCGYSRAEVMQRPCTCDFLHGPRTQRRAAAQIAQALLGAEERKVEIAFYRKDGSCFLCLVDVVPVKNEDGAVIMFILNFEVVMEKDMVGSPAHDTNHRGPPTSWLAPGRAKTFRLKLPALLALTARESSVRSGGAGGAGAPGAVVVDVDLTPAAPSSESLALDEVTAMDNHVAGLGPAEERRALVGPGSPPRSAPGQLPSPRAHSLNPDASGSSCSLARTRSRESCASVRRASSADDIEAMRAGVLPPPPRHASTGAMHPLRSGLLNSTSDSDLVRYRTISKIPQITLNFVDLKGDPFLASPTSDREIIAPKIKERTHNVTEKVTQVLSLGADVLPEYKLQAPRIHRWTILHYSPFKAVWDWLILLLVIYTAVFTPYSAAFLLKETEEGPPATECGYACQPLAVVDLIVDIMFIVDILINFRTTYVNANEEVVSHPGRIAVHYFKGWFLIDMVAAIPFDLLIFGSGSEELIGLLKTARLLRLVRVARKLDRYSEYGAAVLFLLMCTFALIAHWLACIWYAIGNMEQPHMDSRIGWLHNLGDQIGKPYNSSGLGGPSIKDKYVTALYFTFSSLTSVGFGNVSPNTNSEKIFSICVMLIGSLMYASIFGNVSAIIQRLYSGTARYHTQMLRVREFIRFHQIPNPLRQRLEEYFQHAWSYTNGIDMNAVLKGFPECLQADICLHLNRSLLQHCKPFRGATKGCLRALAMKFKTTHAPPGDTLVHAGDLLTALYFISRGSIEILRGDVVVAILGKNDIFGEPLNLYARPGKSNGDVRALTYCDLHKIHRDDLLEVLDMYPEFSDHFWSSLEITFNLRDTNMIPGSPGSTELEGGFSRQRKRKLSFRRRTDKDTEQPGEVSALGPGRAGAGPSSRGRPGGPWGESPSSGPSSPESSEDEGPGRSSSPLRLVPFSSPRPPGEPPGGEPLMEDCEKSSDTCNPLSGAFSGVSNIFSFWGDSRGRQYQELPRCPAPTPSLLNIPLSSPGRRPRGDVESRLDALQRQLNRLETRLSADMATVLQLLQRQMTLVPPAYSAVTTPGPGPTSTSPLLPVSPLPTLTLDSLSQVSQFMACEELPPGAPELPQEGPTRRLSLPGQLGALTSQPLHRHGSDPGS

The target in the first experiment is Cytochrome P450 1A2 (Homo sapiens) (UniProt P05177). Kind of experiment: Cytochrome P450 Family 1 Subfamily A Member 2 (CYP1A2) small molecule antagonists: luciferase reporter qHTS assay (AID 1671199). The note with it: P450-Glo CYP1A2 enzyme, luciferin luminescence, 1 h; series mostly up to 115 µM. The method in brief: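 Read-out is luminescence from luciferin detection reagent (20 min) proportional to CYP1A2 activity; compounds in DMSO preincubated 10 min with enzyme and proluciferin substrate, then NADPH regeneration solution, 1 h, room temperature.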
Chain of Cytochrome P450 1A2 (Homo sapiens) (P05177 whole entry, looked up): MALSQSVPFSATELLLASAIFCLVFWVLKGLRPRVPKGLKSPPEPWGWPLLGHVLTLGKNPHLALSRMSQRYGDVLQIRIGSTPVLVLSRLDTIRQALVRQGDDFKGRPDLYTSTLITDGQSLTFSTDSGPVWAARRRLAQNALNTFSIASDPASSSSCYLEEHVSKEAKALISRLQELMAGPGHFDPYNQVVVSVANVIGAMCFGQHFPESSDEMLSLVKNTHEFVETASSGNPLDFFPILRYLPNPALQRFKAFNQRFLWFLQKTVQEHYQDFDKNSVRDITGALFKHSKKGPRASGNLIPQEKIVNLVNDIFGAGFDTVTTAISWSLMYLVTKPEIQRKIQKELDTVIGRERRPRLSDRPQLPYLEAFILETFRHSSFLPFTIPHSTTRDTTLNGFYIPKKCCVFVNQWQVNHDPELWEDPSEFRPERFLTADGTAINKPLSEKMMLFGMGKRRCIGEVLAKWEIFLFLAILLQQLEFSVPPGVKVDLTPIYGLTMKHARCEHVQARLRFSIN
As to `CC(=O)SCc1ccco1`, the Potency entry is “inactive”.

With `CC(=O)/C(C)=C/C1C(C)=CCCC1(C)C` (stereo unspecified), the Potency is 79.6 µM (active).

With `CC(=O)/C=C/C1C(C)=CCCC1(C)C` (stereo unspecified), the Potency result was “inactive”.

Take `ClC(Cl)(Cl)c1ccc(C(Cl)(Cl)Cl)cc1`: the Potency is 4.98 µM (active).

The target in the next experiment is Voltage-gated inwardly rectifying potassium channel KCNH2 (Homo sapiens) (UniProt Q12809). Kind of experiment: Human Ether-a-go-go-Related Gene (hERG) channel small molecule antagonists: fluorescence cell-based qHTS assay (AID 1671200). The note with it: hERG-U2OS cells, FluxOR thallium flux fluorescence; series mostly up to 76.8 µM. The method in brief:
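Thallium flux as potassium surrogate: FluxOR II dye loaded 1 h at room temperature into hERG-expressing U2OS cells, then stimulus buffer added after 10 min. Kinetic 480 nm excitation/540 nm emission read, 2 min.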
On to `CN(C)CCCOc1nn(Cc2ccccc2)c2ccccc12`, for which the Potency is 4.25 µM (active).

Take `CC1=CC(=O)/C(=C(/C)O)C(=O)O1`: the Potency entry is “inactive”.

With `CCCCOc1ccc(CC(=O)NO)cc1`, the Potency result is “inactive”.

On to `c1ccc(-c2nc[nH]c2-c2ccccc2)cc1`, for which the Potency entry was “inactive”.

For the molecule `Oc1ccc(O)c2c(O)cccc12`, the Potency result is “inactive”.

In the case of `CN(C(=O)CCCOc1ccc2[nH]c(=O)ccc2c1)C1CCCCC1`, the Potency result is “inactive”.

`OCC1CC2CC1C1CCC(CO)C21` (stereo unspecified): the Potency entry was “inactive”.

As to `CCc1nn(C2CCCCC2)c2cc(C3(C#N)CCC(C(=O)O)CC3)ccc12` (stereo unspecified), the Potency result is “inactive”.

For the molecule `CC(=O)OC/C=C/c1ccccc1`, the Potency entry was “inactive”.

`CN(C)C/C=C(/c1ccc(Br)cc1)c1cccnc1`: the Potency was 13.4 µM (active).

`N=C(N=C(N)N)N1CCOCC1`: the Potency entry is “inactive”.

Take `CNS(=O)(=O)Cc1ccc2[nH]cc(CCN(C)C)c2c1`: the Potency entry was “inactive”.

Consider `C[C@H](CCC(=O)O)[C@H]1CC[C@H]2[C@@H]3[C@H](O)C[C@@H]4C[C@H](O)CC[C@]4(C)[C@H]3CC[C@]12C`, for which the Potency entry was “inactive”.

For the molecule `CN(C)CCCNCCCN`, the Potency entry was “inactive”.

With `CC(C)CCCCCCOC(=O)c1ccc(C(=O)OCCCCCCC(C)C)c(C(=O)OCCCCCCC(C)C)c1`, the Potency entry was “inactive”.

In the case of `NCCCOCCOCCOCCCN`, the Potency result was “inactive”.

Consider `O=c1[nH]cnc2ccccc12`, for which the Potency result is “inactive”.

Take `CC(C)=CCCC(C)CC=O` (stereo unspecified): the Potency entry was “inactive”.

Take `CCN(CCO)CCCC(C)Nc1ccnc2cc(Cl)ccc12` (stereo unspecified): the activity change, negative = inhibition was 9.57% [at 6.97 µM].

For the molecule `O=CNc1ccccc1`, the Potency result was “inactive”.

For `NC[C@H]1O[C@H](O[C@H]2[C@H](O)[C@@H](O[C@H]3O[C@H](CO)[C@@H](O)[C@H](N)[C@H]3O)[C@H](N)C[C@@H]2N)[C@H](O)[C@@H](O)[C@@H]1O`, the activity change, negative = inhibition is 0.203% [at 6.97 µM].

Regarding `Cc1ccccn1`, the Potency entry is “inactive”.

For `Cn1sccc1=O`, the Potency entry is “inactive”.

Turning to `CC(Cc1cccc(C(F)(F)F)c1)NCCOC(=O)c1ccccc1` (stereo unspecified), the Potency is 8.49 µM (active).

On to `CCN(CC)CCOC(=O)C1(c2ccccc2)CCCC1`, for which the Potency result was “inactive”.

As to `CC(=O)SCc1ccco1`, the Potency result was “inactive”.

Regarding `Cc1cc(C)c(S(=O)(=O)O)cc1N=Nc1cc(S(=O)(=O)O)c2ccccc2c1O`, the Potency result was “inactive”.

Turning to `CC(=O)/C(C)=C/C1C(C)=CCCC1(C)C` (stereo unspecified), the Potency result was “inactive”.

For the molecule `CC(=O)/C=C/C1C(C)=CCCC1(C)C` (stereo unspecified), the Potency result is “inactive”.

For `CCC(=O)OC(C)(C)C1CC=C(C)CC1` (stereo unspecified), the Potency entry was “inactive”.

As to `O=S1(=O)N=C(O)c2ccccc21`, the Potency entry was “inactive”.

As to `CCOc1nc2cccc(C(=O)O)c2n1Cc1ccc(-c2ccccc2-c2nn[nH]n2)cc1`, the Potency result is “inactive”.

In the case of `ClC(Cl)(Cl)c1ccc(C(Cl)(Cl)Cl)cc1`, the Potency was 6.85 µM (active).

In the case of `O=C(O)Cc1cc(I)c(Oc2ccc(O)c(I)c2)c(I)c1`, the Potency result is “inactive”.

Regarding `CCOC(=O)CC(=O)c1cc(F)c(Cl)nc1Cl`, the Potency entry is “inactive”.

As to `CCOC(=S)SSC(=S)OCC`, the Potency entry was “inactive”.

As for `Cc1cccc(C(C)(C)C)c1O`, the Potency entry was “inactive”.
